Test results taken from the supplement of paper PMC12494721.
Counter-ions that a name gives are not always drawn.

Key:
Settings in all cases: incubation time: 27 h, anaerobic, 37 °C;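 for the amine columns active = adjusted P below 0.05 in both replicates with a change the same way and a mean fold change under 0.8 or over 1.25; inactive = the rest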
[1] = system: Clostridium sporogenes DSM 1664; experiment: growth (OD595) fold change vs plate DMSO controls (fold change (ratio)); higher = more growth
In short: (§1)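 Growth is calculated as fold change against the median of the DMSO control wells on each plate. Readings at 595 nm from anaerobic mGAM cultures (96-well, 27 h, 37 °C) were blank-subtracted, background-corrected with 20 µM compound solutions in water, and converted to OD by a calibration factor of 5. Fold changes above 1.5 were recorded as NA, and results are means of 2 biological replicates.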

[2] = system: Escherichia coli IAI1; experiment: as above
In short: as §1

[3] = system: Klebsiella aerogenes DSM 30053; experiment: as above
In short: as §1

[4] = system: Ruminococcus gnavus DSM 108212; experiment: as above
In short: as §1

[5] = system: Klebsiella aerogenes DSM 30053; experiment: fold change of Histamine concentration vs plate DMSO controls (fold change (ratio)); higher = more amine produced, active = hit call of the paper (significant change in both replicates, either direction)
In short: (§2)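 In 80 µL wells, cultures of four gut bacterial strains in mGAM started at OD 0.1 before a 1:1 dilution and grew anaerobically at 37 °C for 27 h. Compounds were added to 20 µM final, except sweeteners at 50 µM final. After extraction of whole cultures with cold acetonitrile/methanol plus 0.1% formic acid and centrifugation, amines were measured by LC–triple-quadrupole MS in dynamic MRM mode against external calibration curves, with within-batch drift correction. Values give fold change over DMSO controls on the same plate, averaged across 2 biological replicates.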

[6] = system: Clostridium sporogenes DSM 1664; experiment: fold change of Tryptamine concentration vs plate DMSO controls (fold change (ratio)); higher = more amine produced, active = hit call of the paper (significant change in both replicates, either direction)
In short: as §2

[7] = system: Ruminococcus gnavus DSM 108212; experiment: as above
In short: as §2

[8] = system: Escherichia coli IAI1; experiment: fold change of Putrescine concentration vs plate DMSO controls (fold change (ratio)); higher = more amine produced, active = hit call of the paper (significant change in both replicates, either direction)
In short: as §2

[9] = system: Klebsiella aerogenes DSM 30053; experiment: as above
In short: as §2

[10] = system: Escherichia coli IAI1; experiment: fold change of Cadaverine concentration vs plate DMSO controls (fold change (ratio)); higher = more amine produced, active = hit call of the paper (significant change in both replicates, either direction)
In short: as §2

[11] = system: Klebsiella aerogenes DSM 30053; experiment: as above
In short: as §2

[12] = system: Ruminococcus gnavus DSM 108212; experiment: fold change of 2-Phenylethylamine concentration vs plate DMSO controls (fold change (ratio)); higher = more amine produced, active = hit call of the paper (significant change in both replicates, either direction)
In short: as §2

Row | SMILES | growth [1] | growth [2] | growth [3] | growth [4] | fold change of Histamine concentration [5] | fold change of Tryptamine concentration [6] | fold change of Tryptamine concentration [7] | fold change of Putrescine concentration [8] | fold change of Putrescine concentration [9] | fold change of Cadaverine concentration [10] | fold change of Cadaverine concentration [11] | fold change of 2-Phenylethylamine concentration [12]
1 | CNCCC(Oc1ccccc1OC)c1ccccc1 (stereo not given) [Nisoxetine hydrochloride] (20 µM) | 0.994 | 0.74 | 0.914 | 0.975 | 1.02 (inactive) | 0.993 (inactive) | 1.01 (inactive) | 0.707 (inactive) | 0.978 (inactive) | 1.18 (inactive) | 0.983 (inactive) | 0.92 (inactive)
2 | CN(Cc1cc(Br)cc(Br)c1N)C1CCCCC1 [Bromhexine hydrochloride] (20 µM) | 0.942 | 0.985 | 0.971 | 0.937 | 1.06 (inactive) | 1.05 (inactive) | 1 (inactive) | 1 (inactive) | 1.03 (inactive) | 1.06 (inactive) | 0.991 (inactive) | 1.07 (inactive)
3 | O=C1CCc2ccc(OCCCCN3CCN(c4cccc(Cl)c4Cl)CC3)cc2N1 [Aripiprazole] (20 µM) | 1.06 | 1.03 | 0.979 | 1.07 | 1.16 (inactive) | 0.955 (inactive) | 0.781 (active) | 1.03 (inactive) | 1.01 (inactive) | 1.11 (inactive) | 0.976 (inactive) | 0.811 (inactive)
4 | O=S(=O)([O-])NC1CCCCC1.[Na+] [Sodium cyclamate] (50 µM) | 1.01 | 1.02 | 0.974 | 1.03 | 1.04 (inactive) | 1.01 (inactive) | 1.01 (inactive) | 1.03 (inactive) | 1.02 (inactive) | 1.05 (inactive) | 1 (inactive) | 1.02 (inactive)
5 | O=C(O)CCC(=O)Nc1ccc(S(=O)(=O)Nc2nccs2)cc1 [Succinylsulfathiazole] (20 µM) | 1.03 | 1.11 | 1.2 | 1.13 | 0.965 (inactive) | 0.988 (inactive) | 1.02 (inactive) | 1.04 (inactive) | 0.997 (inactive) | 0.991 (inactive) | 1.01 (inactive) | 1.02 (inactive)
6 | OC[C@H]1O[C@H](O[C@H]2[C@H](O)[C@@H](O)[C@H](O)O[C@@H]2CO)[C@H](O)[C@@H](O)[C@@H]1O [Maltose] (50 µM) | 1 | 1.03 | 1.03 | 1 | 0.966 (inactive) | 0.991 (inactive) | 0.984 (inactive) | 1.02 (inactive) | 0.996 (inactive) | 1.06 (inactive) | 0.999 (inactive) | 1.01 (inactive)
7 | COC(=O)[C@@H]1[C@H]2C[C@H]3c4[nH]c5ccccc5c4CCN3C[C@@H]2CC[C@@H]1O [Yohimbine hydrochloride] (20 µM) | 1.02 | 1.06 | 1.04 | 0.793 | 0.982 (inactive) | 1.03 (inactive) | 1.01 (inactive) | 1.05 (inactive) | 1.01 (inactive) | 0.989 (inactive) | 1.02 (inactive) | 1.01 (inactive)
8 | CC(C)c1cc2c(cc1S(=O)(=O)O)[C@@]1(C)CCC[C@@](C)(C(=O)O)[C@@H]1CC2 [Ecabet sodium] (20 µM) | 1.16 | 1 | 1.01 | 0.982 | 0.974 (inactive) | 0.972 (inactive) | 1.01 (inactive) | 0.955 (inactive) | 1 (inactive) | 1.01 (inactive) | 0.991 (inactive) | 0.995 (inactive)
9 | CCCC1C(=O)N2C(N(C)C)=Nc3ccc(C)cc3N2C1=O (stereo not given) [Azapropazone] (20 µM) | 1.1 | 1 | 0.964 | 1.01 | 1.08 (inactive) | 1.09 (inactive) | 0.961 (inactive) | 0.996 (inactive) | 1 (inactive) | 0.997 (inactive) | 0.978 (inactive) | 0.91 (inactive)
10 | O=P(O)(O)C(Cl)(Cl)P(=O)(O)O [Clodronate disodium] (20 µM) | 0.99 | 1.03 | 1.02 | 1.09 | 1.02 (inactive) | 0.973 (inactive) | 0.999 (inactive) | 1.02 (inactive) | 1.02 (inactive) | 1.03 (inactive) | 1 (inactive) | 0.981 (inactive)
11 | C[C@@H](O[C@H]1OCCN(Cc2n[nH]c(=O)[nH]2)[C@H]1c1ccc(F)cc1)c1cc(C(F)(F)F)cc(C(F)(F)F)c1 [Aprepitant] (20 µM) | 1.21 | 0.988 | 1 | 1.2 | 1.02 (inactive) | 0.945 (inactive) | 0.742 (inactive) | 1.03 (inactive) | 1.01 (inactive) | 1.02 (inactive) | 0.993 (inactive) | 0.791 (inactive)
12 | CCN(CC)CCCC(C)Nc1ccnc2cc(Cl)ccc12 (stereo not given) [Chloroquine diphosphate] (20 µM) | 1.07 | 0.965 | 0.996 | 0.941 | 1.04 (inactive) | 1.1 (inactive) | 1.03 (inactive) | 0.939 (inactive) | 1.02 (inactive) | 0.962 (inactive) | 0.985 (inactive) | 1.02 (inactive)
13 | COC(=O)N/N=C/c1c[n+]([O-])c2ccccc2[n+]1[O-] [Carbadox] (20 µM) | 0.00259 | 0.0346 | 0.0738 | 0.0392 | 0.0834 (active) | 0.00903 (active) | 0.0355 (active) | 0.388 (active) | 0.377 (active) | 0.187 (active) | 0.983 (inactive) | 0.0387 (active)
14 | CCCNC(C)C(=O)Nc1c(C)csc1C(=O)OC (stereo not given) [Articaine hydrochloride] (20 µM) | 0.923 | 1.08 | 1.03 | 1.12 | 0.917 (inactive) | 1.06 (inactive) | 1.06 (inactive) | 0.985 (inactive) | 0.992 (inactive) | 0.966 (inactive) | 1.01 (inactive) | 1.09 (inactive)
15 | CCC[C@@H]1C[C@@H](C(=O)N[C@@H]([C@H]2O[C@H](SC)[C@H](OP(=O)(O)O)[C@@H](O)[C@H]2O)[C@H](C)Cl)N(C)C1 [Clindamycin Phosphate] (20 µM) | 0.836 | 1.04 | 0.998 | 0.709 | 1.01 (inactive) | 0.917 (inactive) | 0.844 (inactive) | 1.02 (inactive) | 1.01 (inactive) | 0.987 (inactive) | 0.999 (inactive) | 0.86 (inactive)
16 | CCN(CC)CCOc1ccc(C(=C(Cl)c2ccccc2)c2ccccc2)cc1 [(Z,E) Clomiphene citrate] (20 µM) | 1.06 | 1 | 1.02 | 1.01 | 0.973 (inactive) | 1.05 (inactive) | 0.655 (active) | 0.961 (inactive) | 0.981 (inactive) | 0.955 (inactive) | 1.01 (inactive) | 0.804 (inactive)
17 | OC[C@H]1O[C@@](CO)(OC[C@@]2(OC[C@@]3(O[C@H]4O[C@H](CO)[C@@H](O)[C@H](O)[C@H]4O)O[C@H](CO)[C@@H](O)[C@@H]3O)O[C@H](CO)[C@@H](O)[C@@H]2O)[C@@H](O)[C@@H]1O [Nystose] (50 µM) | 1.05 | 1.09 | 1.02 | 1.05 | 1.05 (inactive) | 1.01 (inactive) | 1 (inactive) | 0.999 (inactive) | 1.01 (inactive) | 0.958 (inactive) | 0.995 (inactive) | 0.994 (inactive)
18 | CC(C(=O)O)c1cccc(Oc2ccccc2)c1 (stereo not given) [Fenoprofen calcium salt dihydrate] (20 µM) | 0.882 | 0.997 | 1.04 | 1.21 | 0.981 (inactive) | 0.945 (inactive) | 0.951 (inactive) | 0.976 (inactive) | 0.983 (inactive) | 1.03 (inactive) | 1 (inactive) | 0.937 (inactive)
19 | CC(/C=C1\SC(=S)N(CC(=O)O)C1=O)=C\c1ccccc1 [Epalrestat] (20 µM) | 1.15 | 0.964 | 1.05 | 0.896 | 1.05 (inactive) | 1.01 (inactive) | 1.16 (inactive) | 1.14 (inactive) | 0.992 (inactive) | 0.932 (inactive) | 1.12 (inactive) | 1.44 (inactive)
20 | O=C(OCCOCCO)c1ccccc1Nc1cccc(C(F)(F)F)c1 [Etofenamate] (20 µM) | 1.2 | 1.09 | 1.1 | 1.2 | 0.902 (inactive) | 0.955 (inactive) | 0.883 (inactive) | 1.05 (inactive) | 0.998 (inactive) | 1.02 (inactive) | 1.02 (inactive) | 0.861 (inactive)
21 | COc1ncnc(NS(=O)(=O)c2ccc(N)cc2)c1OC [Sulfadoxine] (20 µM) | 1 | 1.01 | 1.04 | 1.19 | 1.02 (inactive) | 0.997 (inactive) | 0.985 (inactive) | 1.01 (inactive) | 0.997 (inactive) | 1 (inactive) | 1.01 (inactive) | 0.968 (inactive)
22 | CN(C/C=C/c1ccccc1)Cc1cccc2ccccc12 [Naftifine hydrochloride] (20 µM) | 1.08 | 1.21 | 0.994 | 0.89 | 0.999 (inactive) | 0.99 (inactive) | 0.941 (inactive) | 1.08 (inactive) | 0.996 (inactive) | 1.34 (active) | 0.99 (inactive) | 1.01 (inactive)
23 | NC(=O)c1cn(Cc2c(F)cccc2F)nn1 [Rufinamide] (20 µM) | 0.904 | 0.974 | 1.01 | 0.922 | 0.998 (inactive) | 0.969 (inactive) | 1.02 (inactive) | 0.999 (inactive) | 0.995 (inactive) | 0.98 (inactive) | 0.985 (inactive) | 1.02 (inactive)
24 | CNCCCN1c2ccccc2CCc2ccccc21 [Desipramine hydrochloride] (20 µM) | 0.96 | 1.09 | 0.971 | 1.12 | 1.06 (inactive) | 0.982 (inactive) | 0.946 (inactive) | 1.01 (inactive) | 1.01 (inactive) | 1.56 (inactive) | 0.987 (inactive) | 0.934 (inactive)
25 | CC[C@H](C)C(=O)O[C@H]1C[C@H](O)C=C2C=C[C@H](C)[C@H](CC[C@@H](O)C[C@@H](O)CC(=O)O)[C@H]21 [Pravastatin] (20 µM) | 0.87 | 1.09 | 0.973 | 1.15 | 1.1 (inactive) | 1.12 (inactive) | 1.08 (inactive) | 1.11 (inactive) | 0.975 (inactive) | 0.904 (inactive) | 1.01 (inactive) | 1.1 (inactive)
